# Most compounds without a hit are left out; they make up all but 8.1% or so of the library.
# SW480 rerep: DNA re-replication induction in SW480 cells; SW480 DNA re-replication, Hoechst DNA content imaging, 48 h; Potency, µM (highest dose often 46.1 µM), for inactives: at the top dose re-replication activation, most hits filed as activators; 1.8% of 340,000 active; also: % of control where 0% means no effect; nearly all actives have a fitted effect of over 55% in size
#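 Readout is total intensity of Hoechst-stained nuclei, excited at 405 nm and collected at 500-530 nm. Compound treatment lasted 48 hr at 37 C in 5% CO2 before staining.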
# KB-V1 cytotox: KB-V1 MDR subline cytotoxicity; KB-V1 MDR cells viability, CellTiter-Glo, 72 h; AID 1347076; 3.4% of 400,000 active; Potency, µM (titrated, usually from 46.1 µM), usual class: cytotoxic; also: % is scaled to controls: 0 for no effect and ±100 for the full control effect; nearly all actives have a fitted effect of over 60% in size
#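 Readout: CellTiter-Glo luminescence, 10 min after addition. Cells: KB-V1 MDR subline, 72 h at 37 degrees C with compound. Analysis: corrected, normalized data fitted to concentration-effect curves.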
# ELG1 repair inh: inhibitors of ELG1-dependent DNA repair in HEK293T cells | 2.3% of 330,000 active | Potency, µM (titrated, usually from 46.1 µM), inactives show at the highest dose activity change, negative = inhibition, hits mostly inhibitors | HEK293T ELG1-luciferase reporter, luminescence, 16 h; DNA damage induced by 5-fluorouridine; also: % is scaled to controls: 0 for no effect and ±100 for the full control effect; nearly all actives have a fitted effect of over 55% in size
#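 Reporter activity after DNA damage by 5-fluorouridine is monitored. Compound-treated cells incubate 16 hr at 37 °C, then ONE-Glo is added for 30 min before luminescence reading.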
# MCF10A rerep: inducers of DNA re-replication in MCF 10A breast cells; MCF 10A DNA re-replication, Hoechst nuclear intensity, 48 h; Potency, µM (top dose mostly 46.1 µM), for the others: top-dose activity, positive = re-replication, actives largely listed as activators; 2.9% of 350,000 active; also: % of control where 0% means no effect; nearly all actives have a fitted effect of over 50% in size
# KB-3-1 tox: kills parental KB-3-1 adenocarcinoma cells; KB-3-1 viability, CellTiter-Glo ATP luminescence, 72 h; Potency, µM (doses to about 46.1 µM), most hits filed as cytotoxic; 1.4% of 400,000 active; AID 1347075; also: % is scaled to controls: 0 for no effect and ±100 for the full control effect; nearly all actives have a fitted effect of over 60% in size
#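 Viability of parental KB-3-1 cells, measured by CellTiter-Glo luminescence, followed a 72 h incubation at 37 °C with pinned compounds in phenol-red-free DMEM containing 10% FBS.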
# * = called active by the depositor; i = inactive; ? = inconclusive; nt = no result shown; ! = not active in a repeat. Calls follow the shape of the dose curve; as a rule, active = well fitted curve in the direction sought with a large enough effect; inconclusive = small, poorly fitted or top-dose-only effect, or another doubt; inactive = no such curve, though single readings can be large; an effect the other way counts as inactive or inconclusive. Potency is read from the fitted curve at half-maximal effect.
SMILES,SW480 rerep,KB-V1 cytotox,ELG1 repair inh,MCF10A rerep,KB-3-1 tox
C1=Cc2ccccc2/C1=C/c1ccc2c(c1)OCO2,nt,i,nt,nt,i
CSc1ccc(CN(C)CC(=O)NC(=O)NC(C)(C)C)cc1,-1%,i,-20%,4%,i
Cc1ccc(NC(=O)c2oc3ccccc3c2NC(=O)c2ccc(F)c(F)c2)cc1,nt,i,nt,nt,i
COc1ccc(-c2csc(NC(=O)c3cc(C)on3)c2C#N)cc1OC,3%,16µM*,4%,?,i
Cc1ccc2nc(NC(=O)CN(C)S(=O)(=O)c3ccc(Br)s3)sc2c1,?,?,?,23µM*,?
COc1cc(C2C(C#N)=C(N)Oc3cc4c(cc32)OCO4)cc(OC)c1OC (configuration not stated),?,0.23µM*,?,?,0.0052µM*
O=C(NCc1ccco1)c1cnn2c(C(F)F)cc(-c3ccccc3)nc12,17%,i,?,8.2µM*,i
CCc1ccc(Sc2cc(C(=O)NCc3ccccc3OC)c3ccccc3n2)cc1,nt,?,nt,nt,i
CCN(Cc1ccc(OC)c(F)c1)C(=O)C1CCCO1 (configuration not stated),-16%,i,16%,-3%,i
COc1cc(C(=O)NNC(=O)c2ccc(NC(C)=O)cc2)cc(OC)c1OC,-106%,i,-5%,2%,i
O=C(NNc1c2ccccc2nc2ccccc12)c1ccc(Cl)cc1,?,i,0%,7%,?
COc1cc(CCC(=O)NCc2ccc3c(c2)OCO3)cc(OC)c1OC,2%,i,-3%,6%,i
Cc1ccc(NC(=O)Nc2nnc(N3CCCC3)s2)cc1C,nt,i,nt,nt,i
Cc1nc2c(-c3ccc(F)cc3)c(C)[nH]n2c(=O)c1Cl,7.3µM*,i,-1%,13%,10µM*
CCc1ccc(-c2cn3c(n2)SCC3)cc1,-17%,i,?,22%,i
O=C(CSc1nc2ccsc2c(=O)n1Cc1ccc(C(=O)O)cc1)NCc1ccco1,0%,i,6%,0%,i
CCOC(=O)C1CCN(C(=O)c2ccc(C)o2)CC1,-4%,i,16%,5%,i
O=C(Nc1ccc2c(c1)OCO2)c1cc(-c2ccc(O)cc2)on1,?,i,?,10µM*,i
CCOc1ccc(C(=O)Nc2cc(S(=O)(=O)Nc3ccccc3Cl)ccc2N2CCOCC2)cc1,13%,6.5µM*,?,4%,i
CC(C)[C@H](CO)Nc1nc(NCc2ccc(S(N)(=O)=O)cc2)c2ncn(C(C)C)c2n1,18µM*,i,?,27%,?
CCNC(=O)CN(CCc1ccccc1)S(=O)(=O)c1ccc(OC)cc1,-6%,21µM*,1%,-3%,i
CCc1n[nH]c(=S)n1/N=C/C(C)=C\c1ccccc1,0%,7.3µM*,-15%,15%,?
CNCc1ccccc1Sc1cccc2ccccc12,?,15µM*,-20%,?,?
CSc1ncc(C(=O)Nc2c(C)cccc2C)c(-c2ccccc2)n1,nt,i,nt,nt,i
Cc1ccc(OCC(=O)NNC(=O)C2CCC2)cc1C,-2%,i,?,3.3µM*,i
SMILES,SW480 rerep,KB-V1 cytotox,ELG1 repair inh,MCF10A rerep,KB-3-1 tox
COc1cc2ccc(C(C)=NOC(C)=O)cc2cc1OC,nt,2.1µM*,nt,nt,5.2µM*
Cc1ccc(CNC(=O)c2cc3c(-c4ccc(Cl)cc4)nn(C)c3s2)o1,19%,?,16µM*,6%,?
COc1cccc(NC(=S)N(CCN(C)C)C(C)c2ccco2)c1 (configuration not stated),nt,?,-18%,-3%,i
O=C(NC1CCCC1)C(c1ccc(F)cc1)N(Cc1ccc(F)cc1)C(=O)CCl (configuration not stated),?,18µM*,-16%,14%,?
CCOc1ccccc1NC(=O)C1CCCN(c2ncnc3onc(-c4ccc(F)cc4)c23)C1 (configuration not stated),nt,i,nt,nt,i
COC(=O)c1ccccc1NC(=O)C1CCCN(C(=O)c2cnn(-c3ccc(F)cc3)c2-n2cccc2)C1 (configuration not stated),nt,18µM*,nt,nt,?
O=C(Nc1cccc(C(F)(F)F)c1)c1csc([C@@H]2C[C@H](O)[C@@H](CO)O2)n1,nt,i,nt,nt,i
C=CCNCCCCOc1ccc(OCc2ccccc2)cc1,21µM*,i,?,?,i
CCOC(=O)c1c(NC(=O)c2nn(CC)cc2Br)c(C#N)nn1-c1ccccc1,4%,16µM*,?,-1%,i
O=C(O)c1cc(S(=O)(=O)N(Cc2ccccc2)c2ccc(Cl)cc2)ccc1Cl,?,i,?,21µM*,i
Cc1cc(Cl)ccc1OCC(=O)NCCOC(=O)Nc1sc(=S)n(C)c1C,-4%,?,-25%,-2%,i
COc1cc2nc(N3CCN(C(=O)C4COc5ccccc5O4)CC3)nc(N)c2cc1OC (configuration not stated),21µM*!,i,?,15µM*!,i
COc1ccc(/C=C2\SC(=S)N(CCC(=O)N3CCCCC3)C2=O)cc1,5%,i,3%,6%,i
Oc1ccc(CNc2ccccc2F)c2cccnc12,?,?,?,?,21µM*!
Cc1ccccc1CN1C(=O)C(O)(CC(=O)c2ccncc2)c2ccccc21 (configuration not stated),16µM*,?,-12%,?,?
COCCN(C(=O)CCCC(=O)Nc1ccccn1)C(C(=O)NC1CCCCC1)c1ccc(C)cc1 (configuration not stated),3%,i,0%,-1%,i
O=C(CCS(=O)(=O)c1nc(-c2cccs2)cc(C(F)(F)F)n1)Nc1ccc(OC(F)(F)F)cc1,nt,i,nt,nt,i
Cc1ccccc1Nc1c([N+](=O)[O-])cncc1[N+](=O)[O-],15%,i,12%,-1%,i
O=c1[nH]c2ccccc2c(O)c1O,-31%,?,3.3µM*,-1%,?
CC(=O)c1c(C)oc2ccc(N(C(C)=O)S(=O)(=O)c3cccc4cccnc34)cc12,?,?,5.8µM*,9%,?
